{"source": "PubChem BioAssay (NCI)", "note": "The panel holds about 79,000 compounds, 15% with a hit somewhere; the sample as a whole holds those more often. Unmarked numbers belong to inactive results. The source made the active and inactive calls. No stated cut-off is given here; in the data, active means growth inhibition above about 70%; inactive means the rest. Where a SMILES comes first, the peptide text is derived from it. Bridges are numbered along the chain shown (N, C = ends). [ ]: non-standard residue; d: D form. The star is where a group is joined. ξ: configuration not given here. PhAc = O=C(Cc1ccccc1)*; ξP = O=C(O)C1CCCN1"}
{"assay": "NCI Yeast Anticancer Drug Screen. Data for the cln2 rad14 strain (AID 165);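 further: 0% = growth equal to vehicle treated cultures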", "conditions": "S. cerevisiae cln2 rad14 strain, at 50.0 µM, active compounds read high", "summary_of_the_method": "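Growth inhibition, relative to vehicle-treated controls, is the read-out. The test organism is a yeast strain with defined genetic alterations, cln2 rad14.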"}
{"smiles": "O=CN(c1ccccc1)c1ccccc1", "growth inhibition": "-15.4%"}
{"smiles": "COC1(OC)CC2C(=O)N(Cc3ccccc3)C1C(S(=O)(=O)c1ccccc1)C2S(=O)(=O)c1ccccc1", "note": "(stereo not given)", "growth inhibition": "-31.7%"}
{"smiles": "COC(=O)c1c2c(cc3c1CC1(Cc4cc5c(cc4C1=O)CCC5)C3)CCC2", "note": "(stereo not given)", "growth inhibition": "0.45%"}
{"smiles": "COc1ccc(CCNC(=O)Cc2ccc(Cl)cc2)cc1OC", "growth inhibition": "4.2%"}
{"smiles": "Cc1c(Cl)c(C)c(Cc2c(C)c(Cl)c(C)c(Cl)c2O)c(O)c1Cl", "growth inhibition": "-11.7%"}
{"smiles": "CC1OC(OC2C(CO)OC(O[C@H]3CC[C@@]4(C)C(=CC[C@H]5[C@@H]6C[C@@H]7O[C@]8(CC[C@@H](C)CN8)[C@@H](C)[C@@H]7[C@@]6(C)CC[C@@H]54)C3)C(O)C2O)C(O)C(O)C1O", "note": "(stereo not given in full)", "growth inhibition": "15.2%"}
{"smiles": "CC1=CC(NCCC(=O)O)NC(=O)N1", "note": "(stereo not given)", "growth inhibition": "-62.6%"}
{"smiles": "COc1cccc(C2CC(C)(N3CCCC3)Oc3cc4c(cc32)OCO4)c1O", "note": "(stereo not given)", "growth inhibition": "13.8%"}
{"smiles": "CC(C)[C@H]1CC[C@@](C)(C(=O)O)C1", "growth inhibition": "5.8%"}
{"smiles": "CC[N+](C)(CC)CC(O)C[N+]1(C)CC2CCCCC2C1", "note": "(stereo not given)", "growth inhibition": "-10.2%"}
{"smiles": "Nc1nc(N)nc(SCC(=O)O)n1", "growth inhibition": "3.15%"}
{"smiles": "COc1nc(NC2OC(CO)C(O)C(O)C2O)c(C(C)=O)c(=O)n1C", "note": "(stereo not given)", "growth inhibition": "15.2%"}
{"smiles": "CC(=O)OC1CC2CCC1(c1ccccc1)C2", "note": "(stereo not given)", "growth inhibition": "14.4%"}
{"smiles": "Nc1c(Cl)cc2c(c1Br)C(=O)c1ccccc1C2=O", "growth inhibition": "23.4%"}
{"smiles": "Cc1ccc(OC(=O)c2cc([N+](=O)[O-])cc([N+](=O)[O-])c2)cc1", "growth inhibition": "-12.8%"}
{"smiles": "CCOC(=O)CC(=O)C(=O)NNC1=NCCN1", "growth inhibition": "2.45%"}
{"smiles": "NCCc1c(-c2cccnc2)[nH]c2ccccc12", "growth inhibition": "-25.4%"}
{"smiles": "CCCCCCCCCCCCCCCCOc1ccc(-c2cc(=O)n(C)n2C)cc1", "growth inhibition": "-8.45%"}
{"smiles": "COc1ccc(N2C(=O)/C(=C/c3ccc(N(CCC#N)CCC#N)cc3C)N=C2c2cc([N+](=O)[O-])ccc2Cl)cc1", "growth inhibition": "-5.55%"}
{"smiles": "CSCNC(=S)Nc1ccc(Cl)c(Cl)c1", "growth inhibition": "23.4%"}
{"smiles": "COc1cc(C(=O)CC(=O)Cc2ccc3ccccc3n2)cc(OC)c1OC", "growth inhibition": "-15.7%"}
{"smiles": "C[N+](C)(C)CC(=O)N/N=C(\\C(=O)NC1=C(Cl)C(=O)c2ccccc2C1=O)C(C#N)c1csc(-c2ccc([N+](=O)[O-])cc2)n1", "note": "(stereo not given)", "growth inhibition": "17.6%"}
{"smiles": "O=[N+]([O-])c1cccc(-c2csc(NNC3=NC/C(=C/c4ccc5c(c4)OCO5)S3)n2)c1", "growth inhibition": "-33.5%"}
{"smiles": "O=C(Cc1ccccc1)N[C@@H]1COC(=O)C2CCCN2C(=O)[C@@H]2CCCN2C1=O", "note": "(stereo not given in full) (PhAc-[dS]-Pro-[ξP]; ester 1-C)", "growth inhibition": "27.4%"}
{"smiles": "COc1ccc(C(=O)C(O)c2ccc(OC)cc2)cc1", "note": "(stereo not given)", "growth inhibition": "-16.4%"}
{"smiles": "Cc1ncc([N+](=O)[O-])n1CCNC(=O)CCCCCn1ccnc1[N+](=O)[O-]", "growth inhibition": "19.7%"}
{"smiles": "OC1c2ccccc2-c2ccc(NCc3ccc4c(c3)OCO4)cc21", "note": "(stereo not given)", "growth inhibition": "-5.2%"}
{"smiles": "Cc1cccc(/C=C/c2csnn2)n1", "growth inhibition": "14.6%"}
{"smiles": "O=[N+]([O-])c1ccc(N/N=C/C2CCCCCC2)c([N+](=O)[O-])c1", "growth inhibition": "-147%"}
{"smiles": "BrC1(Br)C2CC/C=C/CCCCC21", "note": "(stereo not given)", "growth inhibition": "-1.85%"}
{"smiles": "C1=C(c2ccccc2)OC(c2ccccc2)=C(c2ccccc2)[P+]1(c1ccccc1)c1ccccc1", "growth inhibition": "99.7% (active)"}
{"smiles": "COc1ccc2nc3cccc([N+](=O)[O-])c3c(NCCC(=O)O)c2c1", "growth inhibition": "26.8%"}
{"smiles": "O=C1CCN(C(=O)C2=CC(=O)OC2)C1", "growth inhibition": "-33.6%"}
{"smiles": "COC(=O)c1ccccc1NC(=O)Nc1ccccc1", "growth inhibition": "-14.9%"}
{"smiles": "CC1(C)Cc2ccccc2C(C)(Cl)C(=O)N1", "note": "(stereo not given)", "growth inhibition": "17.9%"}
{"smiles": "COc1cc(C)n2nnnc2n1", "growth inhibition": "-15.8%"}
{"smiles": "CC1=C(C(=O)OCCc2ccc([N+](=O)[O-])cc2)C(c2cccc([N+](=O)[O-])c2)C(C(=O)OC(C)C)=C(C)N1", "note": "(stereo not given)", "growth inhibition": "0.45%"}
{"smiles": "COc1ccc2oc3c(ccc[n+]3C)c(=O)c2c1", "growth inhibition": "10.9%"}
{"smiles": "C=C(CBr)CCCOCc1ccccc1", "growth inhibition": "2.1%"}
{"smiles": "CCc1cn(C2CC(CO)C(CO)S2)c(=O)[nH]c1=O", "note": "(stereo not given)", "growth inhibition": "-6.4%"}
{"assay": "NCI Yeast Anticancer Drug Screen. Data for the bub3 strain (AID 167)", "conditions": "S. cerevisiae bub3 mutant strain, at 50.0 µM, active compounds read high", "summary_of_the_method": "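Screening used yeast with an engineered genetic alteration affecting cell cycle control. Compound-exposed cultures were compared with vehicle cultures, and reduced growth was taken as inhibition.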"}
{"smiles": "O=CN(c1ccccc1)c1ccccc1", "growth inhibition": "-4.55%"}
{"smiles": "COC1(OC)CC2C(=O)N(Cc3ccccc3)C1C(S(=O)(=O)c1ccccc1)C2S(=O)(=O)c1ccccc1", "note": "(stereo not given)", "growth inhibition": "50.2%"}
{"smiles": "COC(=O)c1c2c(cc3c1CC1(Cc4cc5c(cc4C1=O)CCC5)C3)CCC2", "note": "(stereo not given)", "growth inhibition": "10.8%"}
{"smiles": "COc1ccc(CCNC(=O)Cc2ccc(Cl)cc2)cc1OC", "growth inhibition": "-5.75%"}
{"smiles": "Cc1c(Cl)c(C)c(Cc2c(C)c(Cl)c(C)c(Cl)c2O)c(O)c1Cl", "growth inhibition": "-5.2%"}
{"smiles": "CC1OC(OC2C(CO)OC(O[C@H]3CC[C@@]4(C)C(=CC[C@H]5[C@@H]6C[C@@H]7O[C@]8(CC[C@@H](C)CN8)[C@@H](C)[C@@H]7[C@@]6(C)CC[C@@H]54)C3)C(O)C2O)C(O)C(O)C1O", "note": "(stereo not given in full)", "growth inhibition": "6.1%"}
{"smiles": "CC1=CC(NCCC(=O)O)NC(=O)N1", "note": "(stereo not given)", "growth inhibition": "-1.75%"}
{"smiles": "COc1cccc(C2CC(C)(N3CCCC3)Oc3cc4c(cc32)OCO4)c1O", "note": "(stereo not given)", "growth inhibition": "28.6%"}
{"smiles": "CC(C)[C@H]1CC[C@@](C)(C(=O)O)C1", "growth inhibition": "23.4%"}
{"smiles": "CC[N+](C)(CC)CC(O)C[N+]1(C)CC2CCCCC2C1", "note": "(stereo not given)", "growth inhibition": "-4.65%"}
{"smiles": "Nc1nc(N)nc(SCC(=O)O)n1", "growth inhibition": "-2.05%"}
{"smiles": "COc1nc(NC2OC(CO)C(O)C(O)C2O)c(C(C)=O)c(=O)n1C", "note": "(stereo not given)", "growth inhibition": "-6.25%"}
{"smiles": "CC(=O)OC1CC2CCC1(c1ccccc1)C2", "note": "(stereo not given)", "growth inhibition": "-1.2%"}
{"smiles": "Nc1c(Cl)cc2c(c1Br)C(=O)c1ccccc1C2=O", "growth inhibition": "11.9%"}
{"smiles": "Cc1ccc(OC(=O)c2cc([N+](=O)[O-])cc([N+](=O)[O-])c2)cc1", "growth inhibition": "2%"}
{"smiles": "CCOC(=O)CC(=O)C(=O)NNC1=NCCN1", "growth inhibition": "13.3%"}
{"smiles": "NCCc1c(-c2cccnc2)[nH]c2ccccc12", "growth inhibition": "7.6%"}
{"smiles": "CCCCCCCCCCCCCCCCOc1ccc(-c2cc(=O)n(C)n2C)cc1", "growth inhibition": "-2.9%"}
{"smiles": "COc1ccc(N2C(=O)/C(=C/c3ccc(N(CCC#N)CCC#N)cc3C)N=C2c2cc([N+](=O)[O-])ccc2Cl)cc1", "growth inhibition": "-13.9%"}
{"smiles": "CSCNC(=S)Nc1ccc(Cl)c(Cl)c1", "growth inhibition": "53%"}
{"smiles": "COc1cc(C(=O)CC(=O)Cc2ccc3ccccc3n2)cc(OC)c1OC", "growth inhibition": "2.05%"}
{"smiles": "C[N+](C)(C)CC(=O)N/N=C(\\C(=O)NC1=C(Cl)C(=O)c2ccccc2C1=O)C(C#N)c1csc(-c2ccc([N+](=O)[O-])cc2)n1", "note": "(stereo not given)", "growth inhibition": "33.5%"}
{"smiles": "O=[N+]([O-])c1cccc(-c2csc(NNC3=NC/C(=C/c4ccc5c(c4)OCO5)S3)n2)c1", "growth inhibition": "23.6%"}
{"smiles": "O=C(Cc1ccccc1)N[C@@H]1COC(=O)C2CCCN2C(=O)[C@@H]2CCCN2C1=O", "note": "(stereo not given in full) (PhAc-[dS]-Pro-[ξP]; ester 1-C)", "growth inhibition": "12.3%"}
{"smiles": "COc1ccc(C(=O)C(O)c2ccc(OC)cc2)cc1", "note": "(stereo not given)", "growth inhibition": "-4.35%"}
{"smiles": "Cc1ncc([N+](=O)[O-])n1CCNC(=O)CCCCCn1ccnc1[N+](=O)[O-]", "growth inhibition": "-6.15%"}
{"smiles": "OC1c2ccccc2-c2ccc(NCc3ccc4c(c3)OCO4)cc21", "note": "(stereo not given)", "growth inhibition": "-4.1%"}
{"smiles": "Cc1cccc(/C=C/c2csnn2)n1", "growth inhibition": "-6.05%"}
{"smiles": "O=[N+]([O-])c1ccc(N/N=C/C2CCCCCC2)c([N+](=O)[O-])c1", "growth inhibition": "-14.7%"}
{"smiles": "BrC1(Br)C2CC/C=C/CCCCC21", "note": "(stereo not given)", "growth inhibition": "-3.05%"}
{"smiles": "C1=C(c2ccccc2)OC(c2ccccc2)=C(c2ccccc2)[P+]1(c1ccccc1)c1ccccc1", "growth inhibition": "99.5% (active)"}
{"smiles": "COc1ccc2nc3cccc([N+](=O)[O-])c3c(NCCC(=O)O)c2c1", "growth inhibition": "-5.25%"}
{"smiles": "O=C1CCN(C(=O)C2=CC(=O)OC2)C1", "growth inhibition": "5.15%"}
{"smiles": "COC(=O)c1ccccc1NC(=O)Nc1ccccc1", "growth inhibition": "4.25%"}
{"smiles": "CC1(C)Cc2ccccc2C(C)(Cl)C(=O)N1", "note": "(stereo not given)", "growth inhibition": "-26.9%"}
{"smiles": "COc1cc(C)n2nnnc2n1", "growth inhibition": "1.3%"}
{"smiles": "CC1=C(C(=O)OCCc2ccc([N+](=O)[O-])cc2)C(c2cccc([N+](=O)[O-])c2)C(C(=O)OC(C)C)=C(C)N1", "note": "(stereo not given)", "growth inhibition": "16.1%"}
{"smiles": "COc1ccc2oc3c(ccc[n+]3C)c(=O)c2c1", "growth inhibition": "-2.9%"}
{"smiles": "C=C(CBr)CCCOCc1ccccc1", "growth inhibition": "-5.35%"}
{"smiles": "CCc1cn(C2CC(CO)C(CO)S2)c(=O)[nH]c1=O", "note": "(stereo not given)", "growth inhibition": "-8.55%"}
